The test system of test [1] is Human papillomavirus type 1a protein E7 (residues 44-93). The test is described as follows: small molecules binding HPV E7 44-93 – biochemical, small-molecule microarray, residues 44-93, 635 nm fluorescence, primary screen (AID 1108).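 Note: E7 fragment applied at 1 µg/mL in TBST for 1 h at 4 C; score combines spot fluorescence with its signal to noise ratio.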 To be noted: fluorescence 635 nm, higher = more signal.
Test [2] is described as follows: hepatitis C replication reporter changes, two-sided – Huh7 cells, luciferase reporter, HCV replication inhibitor project, primary screen (AID 1109).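 Note: huh7 hepatoma cells harbouring a luciferase neomycin HCV replicon reporter; luciferase luminescence as measure of HCV replicon replication; test concentration not given here.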 To be noted: Huh7 HCV replicon luciferase reporter, 48 h; higher = more signal. For orientation: A reporter such as luciferase makes a cellular process visible.
For test [3], the target named is Left-right determination factor 2 (Homo sapiens) (UniProt O00292). Put plainly: small molecules binding LEFTY2 protein – biochemical, small-molecule microarray, 635 nm fluorescence scan, primary screen (AID 1110). To be noted: higher = more signal.
Test [4] has as its target Calmodulin-1 (Homo sapiens) (UniProt P0DP23). The test is described as follows: small molecules binding calmodulin-1 with EGTA – biochemical, small-molecule microarray, Cy5-labelled CALM1, profiling panel (AID 1111).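 Note: labelled calmodulin applied in Tris saline Tween buffer holding calcium plus EGTA and DTT.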 To be noted: Cy5-CALM1 binding fluorescence, higher = more signal.
The target is the same in test [5]. The test is described as follows: small molecules binding Ca-loaded calmodulin-1 – biochemical, small-molecule microarray, Cy5-labelled CALM1, plus calcium, artefact control for SMM control-protein annotation, profiling panel (AID 1112).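 Note: score merges spot fluorescence with signal to noise from triplicate slides.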 As to conditions: Cy5-CALM1 binding fluorescence, higher = more signal.
Test [6] can be described thus: probe aWnt5a binding to arrayed compounds – biochemical, biotinylated probe, 635/667 nm fluorescence, primary screen (AID 1113).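 Note: score merges 667 nm fluorescence intensity with signal-to-noise per printed feature.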 To be noted: small-molecule microarray, higher = more signal.
Test [7] in a line: probe aShh binding to arrayed compounds – biochemical, biotinylated probe, 635/667 nm fluorescence, primary screen (AID 1114).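 Note: probe is biotin-labelled aShh protein from a stem cell growth factor screen; measures binding of labelled protein to compounds printed on the slide; score merges feature fluorescence at 667 nm with signal-to-noise.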 As to conditions: small-molecule microarray, higher = more signal.
The nature of test [8]: probe aNog binding to arrayed compounds – biochemical, biotinylated probe, 635/667 nm fluorescence, primary screen (AID 1115).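 Note: probe is biotinylated aNog protein used at 0.15 µg/mL for 1 h at 4 C; z-score combines 667 nm fluorescence of each spot with its signal to noise.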 To be noted: small-molecule microarray, higher = more signal.
The target of test [9] is Torsin-1A-interacting protein 1 (Homo sapiens) (UniProt Q5JTV8). Put plainly: compound microarray binding of lysate hLAP1 – cell lysate, small-molecule microarray, COS7 lysate, 635/667 nm fluorescence, primary screen (AID 1116). As to conditions: 635 nm fluorescence, higher = more signal.
For test [10], the target named is Alpha-bungarotoxin (Bungarus multicinctus) (UniProt P60615). The test is described as follows: compounds binding labelled alpha-BTX control protein – biochemical, small-molecule microarray, Alexa647 label, 635/667 nm fluorescence, artefact control for SMM control protein annotation, profiling panel (AID 1117). To be noted: alpha-BTX-A647 binding fluorescence, higher = more signal.

For another test, the target named is Albumin (Bos taurus) (UniProt P02769). Put plainly: compounds binding labelled BSA control protein – biochemical, small-molecule microarray, Alexa647 label, 635/667 nm fluorescence, artefact control for SMM control protein annotation, profiling panel (AID 1118).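 Note: score merges 667 nm emission intensity and signal-to-noise per printed compound spot.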 As to conditions: BSA-A647 binding, fluorescence 635 nm, higher = more signal.
Test [11] in a line: probe aXIP binding to arrayed compounds – biochemical, NeuroSMM set, 635/667 nm fluorescence, primary screen (AID 1119).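 Note: probe is the protein aXip251-270 applied at 1 µg/mL to compound-printed slides; binding of probe to printed compounds measured as 667 nm fluorescence plus signal to noise.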 As to conditions: small-molecule microarray, higher = more signal, called active from +8 up or from −8 down.
The nature of test [12]: probe aNOTCH3 binding on compound microarray – biochemical, small-molecule microarray, 635/667 nm fluorescence, primary screen (AID 1120).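 Note: probe is a biotin-tagged antibody raised against NOTCH3 rather than NOTCH3 protein; score merges spot fluorescence near 667 nm with spot signal to noise.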 To be noted: higher = more signal.
Test [13] in a line: probe aNOTCH2 binding on compound microarray – biochemical, small-molecule microarray, 635/667 nm fluorescence, primary screen (AID 1121).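 Note: score merges feature fluorescence read at 667 nm with its signal to noise.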 To be noted: higher = more signal.
For test [14], the target named is Carbonic anhydrase 2 (Homo sapiens) (UniProt P00918). The test is described as follows: compounds binding carbonic anhydrase 2 – biochemical, small-molecule microarray, Alexa647-labelled CAII, profiling panel (AID 1122). To be noted: CAII-A647 binding fluorescence, higher = more signal.
Test [15] in a line: COS7 lysate on small-molecule microarray, probe aHis, 635 nm (AID 1123).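 Note: z-score combines 667nm fluorescence intensity with signal-to-noise per printed compound spot.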 As to conditions: COS7 cell lysate, fluorescence, higher = more signal.
Test [16] can be described thus: probe aLAP1 signal on lysate-treated microarray – cell lysate, small-molecule microarray, COS7 lysate, primary screen (AID 1124).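 Note: lysate comes from COS7 cells expressing LAP1 and is applied at 0.3 µg/mL; score merges spot fluorescence near 667 nm with signal-to-noise over triplicate slides.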 As to conditions: probe aLAP1, fluorescence, higher = more signal.
The subject of a further test is Sam68 (KHDRBS1). The test is described as follows: compounds binding KHDRBS1 protein – biochemical, small-molecule microarray, 635 nm fluorescence, primary screen (AID 1125).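 Note: score merges 667 nm channel intensity with signal to noise over triplicate slides.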 To be noted: higher = more signal.
The test system of test [17] is Chordin-like protein 2 (CHRDL2). Put plainly: compounds binding chordin-like 2 – biochemical, small-molecule microarray, 635 nm fluorescence, primary screen (AID 1126).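 Note: printed compound slides probed with Chrdl2 protein at 4 µg/mL for 1 h at 4 C; score merges 667 nm emission intensity with signal to noise over three replicate slides.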 To be noted: fluorescence 635 nm, higher = more signal.
Test [18] deals with Concanavalin-A (Canavalia ensiformis) (UniProt P02866). The test is described as follows: compounds binding concanavalin A lectin – biochemical, small-molecule microarray, Alexa647 label, 635 nm, artefact control for SMM control protein annotation, primary screen (AID 1127).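 Note: z combines 667 nm emission intensity with signal-to-noise across three replicate slides.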 As to conditions: ConA-A647 binding fluorescence, higher = more signal.

Active and inactive are the calls of the source.

Chain of Torsin-1A-interacting protein 1 (Homo sapiens) (Q5JTV8 whole entry, looked up): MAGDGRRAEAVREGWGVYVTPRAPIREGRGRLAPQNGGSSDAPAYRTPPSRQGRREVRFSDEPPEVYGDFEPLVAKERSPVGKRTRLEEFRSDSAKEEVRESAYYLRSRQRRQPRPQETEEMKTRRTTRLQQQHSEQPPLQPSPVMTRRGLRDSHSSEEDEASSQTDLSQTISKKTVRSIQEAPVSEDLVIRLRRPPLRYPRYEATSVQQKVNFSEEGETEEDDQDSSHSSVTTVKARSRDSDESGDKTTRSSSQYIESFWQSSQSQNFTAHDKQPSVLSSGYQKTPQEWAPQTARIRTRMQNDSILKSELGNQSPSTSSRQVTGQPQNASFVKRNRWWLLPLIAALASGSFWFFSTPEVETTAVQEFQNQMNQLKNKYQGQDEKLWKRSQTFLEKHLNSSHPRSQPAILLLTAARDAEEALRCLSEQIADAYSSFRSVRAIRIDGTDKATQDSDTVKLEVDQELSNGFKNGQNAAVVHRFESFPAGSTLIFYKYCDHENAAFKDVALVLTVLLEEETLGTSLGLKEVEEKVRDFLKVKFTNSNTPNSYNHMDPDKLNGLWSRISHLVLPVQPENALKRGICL
Chain of Left-right determination factor 2 (Homo sapiens) (O00292 whole entry, looked up): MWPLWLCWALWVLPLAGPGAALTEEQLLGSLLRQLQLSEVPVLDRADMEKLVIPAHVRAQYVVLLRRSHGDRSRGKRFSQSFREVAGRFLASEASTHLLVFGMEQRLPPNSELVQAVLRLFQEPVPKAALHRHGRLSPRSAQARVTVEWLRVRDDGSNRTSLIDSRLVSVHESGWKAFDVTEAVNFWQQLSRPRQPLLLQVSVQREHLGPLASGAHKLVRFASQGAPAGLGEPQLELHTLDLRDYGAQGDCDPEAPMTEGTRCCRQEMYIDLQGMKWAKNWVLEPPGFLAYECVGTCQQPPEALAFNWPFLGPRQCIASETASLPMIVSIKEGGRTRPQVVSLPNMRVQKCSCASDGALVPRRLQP
Chain of Alpha-bungarotoxin (Bungarus multicinctus) (P60615 whole entry, looked up): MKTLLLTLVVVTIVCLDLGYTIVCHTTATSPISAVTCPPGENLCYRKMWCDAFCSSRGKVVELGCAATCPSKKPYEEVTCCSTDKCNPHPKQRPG
Chain of Albumin (Bos taurus) (P02769 whole entry, looked up): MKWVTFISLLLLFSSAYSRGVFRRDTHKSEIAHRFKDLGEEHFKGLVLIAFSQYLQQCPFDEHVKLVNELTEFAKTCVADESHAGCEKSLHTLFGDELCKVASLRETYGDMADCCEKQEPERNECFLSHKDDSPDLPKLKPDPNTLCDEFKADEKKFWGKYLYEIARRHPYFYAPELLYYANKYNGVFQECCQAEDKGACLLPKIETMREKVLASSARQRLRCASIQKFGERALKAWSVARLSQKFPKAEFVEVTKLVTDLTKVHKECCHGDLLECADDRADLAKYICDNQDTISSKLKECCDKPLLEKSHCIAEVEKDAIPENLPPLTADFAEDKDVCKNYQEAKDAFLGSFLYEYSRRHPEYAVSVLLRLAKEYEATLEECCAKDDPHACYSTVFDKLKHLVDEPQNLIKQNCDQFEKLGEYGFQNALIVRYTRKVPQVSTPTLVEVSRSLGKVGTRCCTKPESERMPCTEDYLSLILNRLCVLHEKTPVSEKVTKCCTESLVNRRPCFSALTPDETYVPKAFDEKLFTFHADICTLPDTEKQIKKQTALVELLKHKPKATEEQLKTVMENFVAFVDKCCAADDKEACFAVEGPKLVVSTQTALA
Chain of Concanavalin-A (Canavalia ensiformis) (P02866 whole entry, looked up): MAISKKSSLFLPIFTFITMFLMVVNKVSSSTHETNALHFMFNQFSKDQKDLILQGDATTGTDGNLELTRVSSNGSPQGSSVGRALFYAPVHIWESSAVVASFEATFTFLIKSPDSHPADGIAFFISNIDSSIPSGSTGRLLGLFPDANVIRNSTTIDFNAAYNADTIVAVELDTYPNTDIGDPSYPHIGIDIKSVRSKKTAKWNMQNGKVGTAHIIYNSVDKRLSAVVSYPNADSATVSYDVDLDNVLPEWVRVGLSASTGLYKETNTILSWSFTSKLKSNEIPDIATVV

`C=CCOC(=O)[C@H]1[C@@H]2C(=O)O[C@@H](c3ccccc3)[C@@H](c3ccccc3)N2[C@@H](c2ccc(OCCOC(=O)[C@H]3C[C@H]4C(=O)N[C@@H](CCCC[N+](C)(C)C)C(=O)N4[C@H]3c3cccc(OCCO)c3)cc2)[C@]12C(=O)Nc1ccc(I)cc12`: the composite z-score in [1] was 0.62; in [3], 0.73; in test [4] it was 0.727; in test [5] it was 0.119; in [6], -0.0721; in test [7], -0.138. Further, the composite z-score was 0.0051 in [8]; 0.62 in test [9]; 0.113 in [10]; -0.0737 with Albumin (Bos taurus); -0.208 in [12]; -0.161 in test [13]. Besides, the composite z-score was determined as 0.108 in test [14]; 0.365 in test [15]; 0.072 in test [16]; 0.489 in the test on Sam68 (KHDRBS1); 0.578 in test [17]; 1.13 in test [18]. This molecule yielded a z-score in test [2] of -1.38. Also, the composite Z-score in test [11] was 0.197 (inactive).
With `CC(C)CN1C(=O)[C@@]2(Cc3ccccc31)c1ccccc1C(=O)N(Cc1ccccc1C(F)(F)F)[C@H]2c1ccc(CO)cc1`, the composite z-score in [1] is -1.57; in test [3], -0.584; in test [4], -0.566; in [5], -0.815; in [6] it was -0.2; in test [7], -0.138. In addition, the composite z-score is -0.303 in test [8]; -1.07 in [9]; 0.14 in test [10]; -0.139 in the test with Albumin (Bos taurus); -0.172 in test [12]; -0.157 in test [13]. Also, the composite z-score in [14] was -0.381; in test [15] it was -0.562; in [16], -0.438; in the test on Sam68 (KHDRBS1), -2.12; in test [17] it was -0.846; in test [18], 0.027. This molecule showed a z-score in [2] of 0.186. For the same molecule, in [11], the composite Z-score is 0.174 (inactive).
As to `CN1C(=O)C2C(C1=O)C1C=C(c3ccc(CO)cc3)C2C(c2cccs2)N1Cc1cccc(OC(F)(F)F)c1` (stereo not given), the composite z-score is 1.4 in test [1]; 0.526 in test [3]; 1.1 in test [4]; 0.334 in [5]; 0.0077 in [6]; -0.0749 in test [7]. Also, the composite z-score in test [8] was -0.251; in test [9] it was 0.291; in [10] it was 1.43; with Albumin (Bos taurus), 0.866; in [12] it was 0.0824; in test [13], -0.152. Further, the composite z-score is 0.47 in test [14]; 1.98 in test [15]; 0.37 in [16]; 1.28 in the test on Sam68 (KHDRBS1); 0.0434 in test [17]; 1.08 in test [18]. Moreover, in test [2], the z-score was -1.3. Moreover, the composite Z-score in test [11] was -0.228 (inactive).
For `COc1cc2c(cc1OC)CN(C(=O)[C@H]1[C@@H]3C(=O)O[C@@H](c4ccccc4)[C@@H](c4ccccc4)N3[C@@H](c3ccc(OCCO)cc3)[C@]13C(=O)Nc1ccc(C#CC4(O)CCCCCC4)cc13)CC2`, the composite z-score in test [1] is 1.43; in test [3], 1.15; in [4] it was 0.91; in test [5], 0.765; in test [6], -0.236; in test [7], -0.882. Also, the composite z-score in [8] was 1.72; in [9], 0.964; in [10], 0.691; with Albumin (Bos taurus) it was 0.822; in [12] it was -0.337; in [13], -0.126. For the same molecule, the composite z-score worked out at 0.619 in [14]; 1.52 in test [15]; 0.491 in [16]; 1.29 in the test with Sam68 (KHDRBS1); 0.739 in test [17]; 1.18 in test [18]. The same molecule gave a z-score in [2] of -1.33. Moreover, in test [11], the composite Z-score is -0.195 (inactive).
Take `NCCCCCCNC(=O)[C@@H]1C[C@@H]2C(=O)N3CCC[C@H]3C(=O)N2[C@@H]1c1ccc(O)cc1`: the composite z-score in [1] was 1.31; in test [3] it was 1.31; in test [4], 0.718; in [5], 0.683; in test [6] it was 0.0049; in [7] it was 0.0328. The composite z-score in [8] was -0.157; in [9], 0.557; in test [10] it was 0.705; with Albumin (Bos taurus), 0.654; in test [12] it was -0.0647; in test [13], -0.182. Further, the composite z-score amounted to 0.291 in test [14]; 1.32 in test [15]; 0.81 in test [16]; 1.25 in the test with Sam68 (KHDRBS1); 0.417 in test [17]; 1.15 in test [18]. In test [2], the z-score was 0.808. Besides, the composite Z-score in test [11] was -0.259 (inactive).
For the molecule `COc1ccc(C(O)C2C=CC3C(=O)N(C)C(=O)C3N2N2CCCCC2)cc1` (stereo not given), the composite z-score in test [1] came to 0.069; in test [3], 0.108; in [4] it was 0.204; in test [5], 0.3; in test [6] it was 0.1; in test [7], 0.457. Moreover, the composite z-score in [8] came to 1.07; in test [9], 2.36; in test [10], 0.55; in the test with Albumin (Bos taurus), 0.999; in test [12], 0.272; in test [13], 0.233. Moreover, the composite z-score was 0.761 in test [14]; 2.14 in [15]; 0.986 in test [16]; 1.1 in the test with Sam68 (KHDRBS1); 0.248 in test [17]; 1.11 in test [18]. The z-score in [2] was determined as 0.633. For the same molecule, the composite Z-score in [11] is 0.0811 (inactive).

The record behind these values is PubChem BioAssay.
